“And” between values parts separate entries of the source, which are not always exact repeats. Identical values can stand only once. Records with an inconclusive call do not appear. Where a call stands in place of a potency, no number is given. The source made the active and inactive calls. Unless noted, calls come from the whole dose curve.
Potency is the fitted concentration of half-maximal effect.

A short description of the first test: qHTS assay for small molecule agonists of the antioxidant response element (ARE) signaling pathway (AID 743202; active = well fitted activation curve with a large enough effect in the signal ratio in the repeat runs, not every such curve was filed as active; the % refers to the signal ratio). The following applies: HepG2 ARE-bla reporter, beta-lactamase FRET, 16 h; series mostly up to 73.3 µM; activation: at the top concentration. A digest of the protocol: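 An ARE-responsive beta-lactamase gene stably integrated in HepG2 cells serves as reporter. After 5 h plating and 16 h compound incubation at 37 C, fluorescence of the B/G FRET substrate was measured.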
Take `CCCCOCCOCCOC(=O)CCCCC(=O)OCCOCCOCCCC`: the Potency entry is “inactive”. For `CCCCCCCCC`, the Potency result is “inactive”. On the same count and under the same terms, the entry for `OC[C@@H](O)[C@H](O)[C@H](O)[C@@H](O)CO` is “inactive”; for `CC(C)Cc1ccccc1` it is “inactive”. Same read-out and setting: the same measure for `CCCCCC/C=C/CCCCCCCC(=O)O`: “inactive”. As to `O=S(=O)(Oc1ccc(Cl)cc1Cl)c1ccccc1`, the Potency result was “inactive”. For the compound `O=[N+]([O-])c1cccc(Cl)c1`, the “activation” value is 4.57% (inactive). With `Cc1cc(O)c2c(c1)C(=O)c1cc(O)cc(O)c1C2=O`, the Potency is 4.23 µM (active).

Regarding `CCCCCCCCCCCCOCC1CO1` (stereo unspecified), the Potency entry was “inactive”. The same measure, in the same setting: the same measure for `Cc1ccc(C)c(C)c1`: “inactive”. Still for that read-out and setting: the same measure for `OC1CCCC1`: “inactive”; for `NC(=O)/N=N/C(N)=O`: “inactive”; for `c1ccc2ccccc2c1`: “inactive”. `CC1(C)O[C@@H]2C[C@H]3[C@@H]4C[C@H](F)C5=CC(=O)CC[C@]5(C)[C@H]4[C@@H](O)C[C@]3(C)[C@]2(C(=O)CO)O1`: the “activation” value was 1.22% (inactive). `C=C(C#N)C(=O)OCC`: the Potency result is “inactive”. As for `CC1=C(/C=C/C(C)=C/C=C/C(C)=C/CO)C(C)(C)CCC1`, the Potency was 61.9 µM (active) and 57.4 µM (active). `O=S(=O)(O)CCS`: the Potency result is “inactive”. `OCC1CCCO1` (stereo unspecified): the Potency entry was “inactive”. For `Cc1ccc(N)c(S(=O)(=O)O)c1`, the Potency entry was “inactive”. Turning to `C/C=C(C)/C=C/C=C(C)C`, the Potency was 60.4 µM (active). Turning to `NCCc1ccc(O)c(O)c1`, the Potency is 109 nM (active) and 376 nM (active). Turning to `CCOC(=O)C1OC1c1ccccc1` (stereo unspecified), the “activation” value is -3.09% [at 94.8 µM] (inactive). On to `CC1COc2ccccc2N1C(=O)C(Cl)Cl` (stereo unspecified), for which the Potency was 19.3 µM (active) and 27.3 µM (active).

As for `O=C(O)c1cc(-c2ccccc2)nc2ccccc12`, the “activation” value is 2.29% (inactive). Same read-out and setting: the figure for `CCCCC/C=C\C/C=C\CCCCCCCC(=O)OC` is -3.73% (inactive). As for `Nc1nc2ncc(CNc3ccc(C(=O)N[C@@H](CCC(=O)O)C(=O)O)cc3)nc2c(=O)[nH]1`, the Potency result is “inactive”. In the case of `O=[N+]([O-])C(CO)(CO)CO`, the Potency is 33.9 µM (active) and 21.7 µM (active). As to `NS(=O)(=O)c1cc2c(cc1Cl)NC=NS2(=O)=O`, the “activation” value is -8.94% [at 94.8 µM] (inactive). For the compound `CCC(=O)O`, the Potency entry was “inactive”. Same read-out and setting: the entry for `CCOC(=O)[C@H](CCc1ccccc1)N[C@@H](C)C(=O)N1Cc2ccccc2C[C@H]1C(=O)O` is “inactive”. The same measure, in the same setting: the entry for `O=C(Oc1ccccc1)c1ccc(O)cc1` is “inactive”.

A further test in a line: qHTS assay for small molecule agonists of the antioxidant response element (ARE) signaling pathway - cell viability counter screen (AID 743203). Note: nearly all actives have a fitted effect of over 55% in size. The following applies: ARE-bla HepG2 viability, CellTiter-Glo luminescence, 16 h; series mostly up to 73.3 µM; viability change, negative = cytotoxic: at the top concentration. A digest of the protocol:
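Seeded at 2,000 cells/well, ARE-bla HepG2 cells were incubated 5 hrs before compound addition. After 16 hrs of treatment at 37C with 5% CO2, CellTiter-Glo reagent was added and luminescence read 30 min later.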
In general terms: In qHTS, concentration-response curves come from the screen itself.
With `COC(=O)Nc1nc2ccc(Sc3ccccc3)cc2[nH]1`, the Potency result was “inactive”. Still for that read-out and setting: the entry for `CCCCOCCOCCOC(=O)CCCCC(=O)OCCOCCOCCCC` is “inactive”; for `CCCCCCCCC` it is “inactive”.

On to `OC[C@@H](O)[C@H](O)[C@H](O)[C@@H](O)CO`, for which the Potency result was “inactive”. Take `CC(C)Cc1ccccc1`: the Potency entry was “inactive”.

On to `CC1=C(CC(=O)O)c2cc(F)ccc2/C1=C\c1ccc(S(C)=O)cc1` (stereo unspecified), for which the “viability change, negative = cytotoxic” value is 14.3% (inactive). Turning to `CCCCCC/C=C/CCCCCCCC(=O)O`, the Potency entry is “inactive”. `O=S(=O)(Oc1ccc(Cl)cc1Cl)c1ccccc1`: the Potency result is “inactive”. As to `O=[N+]([O-])c1cccc(Cl)c1`, the Potency result was “inactive”. Turning to `Cc1cc(O)c2c(c1)C(=O)c1cc(O)cc(O)c1C2=O`, the Potency was 23.8 µM (active).

Consider `CCCCCCCCCCCCOCC1CO1` (stereo unspecified), for which the Potency result is “inactive”. The same measure, in the same setting: the same measure for `Cc1ccc(C)c(C)c1`: “inactive”; for `OC1CCCC1`: “inactive”; for `NC(=O)/N=N/C(N)=O`: “inactive”. Turning to `c1ccc2ccccc2c1`, the Potency entry is “inactive”. Still for that read-out and setting: the same measure for `CC1(C)O[C@@H]2C[C@H]3[C@@H]4C[C@H](F)C5=CC(=O)CC[C@]5(C)[C@H]4[C@@H](O)C[C@]3(C)[C@]2(C(=O)CO)O1`: “inactive”; for `Cc1ccc(C(=O)O)o1`: “inactive”. `C=C(C#N)C(=O)OCC`: the “viability change, negative = cytotoxic” value is 11.5% (inactive).

For the compound `O=C(c1ccc(O)cc1)c1ccc(O)cc1O`, the Potency result was “inactive”. On to `Nc1cc(-c2ccncc2)c[nH]c1=O`, for which the Potency result is “inactive”. On the same count and under the same terms, the entry for `CC1=C(/C=C/C(C)=C/C=C/C(C)=C/CO)C(C)(C)CCC1` is “inactive”; for `O=C(c1cc(O)c(O)c(O)c1)c1ccc(O)c(O)c1O` it is “inactive”. On the same count and under the same terms, the same measure for `O=S(=O)(O)CCS`: “inactive”; for `OCC1CCCO1` (stereo unspecified): “inactive”; for `Cc1ccc(N)c(S(=O)(=O)O)c1`: “inactive”.

As for `C/C=C(C)/C=C/C=C(C)C`, the Potency result is “inactive”. Still for that read-out and setting: the same measure for `NCCc1ccc(O)c(O)c1`: “inactive”; for `CCCCC(CC)COC(=O)/C=C\C(=O)OCC(CC)CCCC` (stereo unspecified): “inactive”. On the same count and under the same terms, the same measure for `CCOC(=O)C1OC1c1ccccc1` (stereo unspecified): “inactive”. On the same count and under the same terms, the same measure for `CC1COc2ccccc2N1C(=O)C(Cl)Cl` (stereo unspecified): “inactive”; for `O=C(O)c1cc(-c2ccccc2)nc2ccccc12`: “inactive”.

Regarding `CCCCC/C=C\C/C=C\CCCCCCCC(=O)OC`, the “viability change, negative = cytotoxic” value is -2.7% (inactive). Consider `Nc1nc2ncc(CNc3ccc(C(=O)N[C@@H](CCC(=O)O)C(=O)O)cc3)nc2c(=O)[nH]1`, for which the Potency entry is “inactive”.

For `O=[N+]([O-])C(CO)(CO)CO`, the Potency entry is “inactive”. The same measure, in the same setting: the same measure for `NS(=O)(=O)c1cc2c(cc1Cl)NC=NS2(=O)=O`: “inactive”.

Values taken from PubChem BioAssay (Tox21).
